The values below come from PubChem BioAssay AID463212 (Sanford-Burnham Center for Chemical Genomics, 2010).

Broadly, the inhibition is the change of the read-out against control, counted positive when it falls.

The campaign covered roughly 330,000 compounds. About 4,400 (1.3%) were called active. The sample as a whole holds a higher share of actives than the screen did. Unmarked numbers belong to inactive results.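 Rule for the calls: active = growth inhibition of the mutant yeast at or above 50%; inactive = the rest.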

The nature of the assay: growth inhibitors of tim23-1 mutant yeast, primary screen, luminescence, uHTS (AID 463212).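 Note: temperature-sensitive mutant grown at 25 °C; plate controls were DMSO-treated mutant yeast for no effect and medium wells lacking yeast for full effect.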 As to conditions: S. cerevisiae tim23-1 growth, BacTiter-Glo luminescence, 24 h; at 20 µM; active compounds read high.
Regarding `O=c1c2ccccc2nc(-c2ccco2)n1-c1ccc(Br)cn1`, the inhibition was 29%.

Take `COc1ccc(N2C(=O)/C(=C/c3ccco3)C(=O)NC2=S)cc1`: the inhibition was 11.6%.

For `COC(=O)C1=C(c2ccc(F)cc2OCc2ccccc2)C[C@@H]2CC[C@H]1N2C(=O)NCc1ccc(C(C)(C)C)cc1`, the inhibition was 19.7%.

Consider `COc1cccc(N2C(=O)NC(=O)/C(=C\c3ccc([N+](=O)[O-])s3)C2=O)c1`, for which the inhibition was 50.5% (active).

Turning to `CC(=O)N1CN2CN(C(C)=O)CC(C(=O)c3ccc(Br)cc3)(C2)C1`, the inhibition was 0.81%.

Turning to `COC(=O)C1=C(c2cc3ccccc3s2)C[C@@H]2CC[C@H]1N2C(=O)NCc1cccc2ccccc12`, the inhibition is 34.5%.

As for `COc1cccc(CN2CCCC(C(=O)c3ccccc3SC)C2)c1O` (stereo not given), the inhibition is 8.13%.

Consider `CCC(C)n1c(O)c(/C=N/Nc2nc3c(c(=O)n(C)c(=O)n3C)n2C)c(=O)[nH]c1=S` (stereo not given), for which the inhibition was 1.46%.

Take `O=c1c2ccccc2nc(-c2ccc(Cl)cc2Cl)n1-c1ccncc1`: the inhibition was 35.9%.

With `Cc1ccc(-c2nc3ccccc3c(=O)n2-c2ccc(Br)cn2)cc1`, the inhibition is 52.7% (active).

As to `O=C1NC(=O)N(c2ccccc2)C(=O)/C1=C/c1ccc([N+](=O)[O-])s1`, the inhibition was 41.2%.

For the molecule `COC(=O)C1=C(c2ccc(Cl)c(C(F)(F)F)c2)C[C@@H]2CC[C@H]1N2C(=O)NC(C)C`, the inhibition was 21.8%.

Turning to `Cc1cc2ccccn2c1C(C[N+](=O)[O-])c1c(F)cccc1Cl` (stereo not given), the inhibition was 69.2% (active).

For `COP(=O)(OC)C(NC(=O)c1ccc(C)cc1)C(Cl)(Cl)Cl` (stereo not given), the inhibition was -17.8%.

`O=c1c2ccccc2nc(-c2ccccc2)n1-c1ccccn1`: the inhibition is 14.3%.
